# From PubChem BioAssay (NCATS)
# Records with an inconclusive call do not appear. A call without a number means that no potency is given here. Active and inactive are the calls of the source. Unless noted, the call rests on the fitted dose curve; in most records, active means well fitted curve in the direction sought with a large enough effect; inconclusive means small, poorly fitted or top-dose-only effect, or another doubt; inactive means no such curve, though single readings can be large; an effect the other way counts as inactive or inconclusive.
# Key:
# [1] = target: Catechol O-methyltransferase (Homo sapiens) (UniProt P21964); test: Confirmatory Screen for Target Class Profiling of Small Molecule Inhibitors of Methyltransferases (AID 1745852); settings: MTase-Glo luminescence, SAH detection, recombinant enzyme; measured here: COMT max response; stronger effect = lower value
# [2] = target: Guanidinoacetate N-methyltransferase (Homo sapiens) (UniProt Q14353); test: as above; settings: activity change, negative = inhibition: at 57.3 µM (top of the series) unless noted
# [3] = target: Nicotinamide N-methyltransferase (Homo sapiens) (UniProt P40261); test: as above; settings: MTase-Glo luminescence, SAH detection, recombinant enzyme; measured here: NNMT max response; stronger effect = lower value
# [4] = target: Phenylethanolamine N-methyltransferase (Homo sapiens) (UniProt P11086); test: as above; settings: MTase-Glo luminescence, SAH detection, recombinant enzyme; measured here: PNMT max response; stronger effect = lower value
# [5] = target: DNA repair nuclease/redox regulator APEX1 (Homo sapiens) (UniProt P27695); test: qHTS Validation Assay for Inhibitors of the Human Apurinic/apyrimidinic Endonuclease 1 (APE1) (AID 1705;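 further: TAMRA fluorescence gain over two minutes as APE1 cuts a quenched THF abasic duplex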)
# In short: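 qHTS, 1536-well. APE1 + cpd 15 min RT → 50 nM TAMRA/BHQ-2 THF-abasic dsDNA substrate → kinetic fluorescence, 3 reads/60 s; delta(read3−read1) = reaction progress. No-enzyme buffer = negative control.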
# [6] = Counterscreen for APE1 Inhibitors: Fluorescent Dye Displacement Validation Assay (AID 1707)
# In short: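 Loss of Thiazole Orange fluorescence marks promiscuous DNA binders. The dye (250 nM) is mixed with 50 nM abasic-site dsDNA in pH7.5 Tris buffer containing MgCl2, then compounds are added and emission is read once.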
# [7] = qHTS for differential inhibitors of proliferation of Plasmodium falciparum line 7G8 (AID 1815);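 further: parasite growth measured after three days of incubation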
# [8] = qHTS for differential inhibitors of proliferation of Plasmodium falciparum line 3D7 (AID 1876);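 further: parasite growth measured after three days of culture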
# [9] = qHTS for differential inhibitors of proliferation of Plasmodium falciparum line D10 (AID 1877);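 further: parasites grown with compound for 72 h before DNA staining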
# [10] = qHTS for differential inhibitors of proliferation of Plasmodium falciparum line Dd2 (AID 1882); settings: Potency: Plasmodium falciparum Dd2 proliferation inhibition; further: nearly all actives have a fitted effect of over 65% in size
# In short: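 SYBR Green DNA fluorescence (ex 485, em 535 nm) after overnight lysis quantifies parasite growth; compound exposure lasted 72 h at 37 C on infected red cells at 2.5% hematocrit, 0.3% parasitemia (final). Artemisinin 0.29 uM and vehicle wells define normalization.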
# [11] = qHTS for differential inhibitors of proliferation of Plasmodium falciparum line W2 (AID 1883); settings: Potency: Plasmodium falciparum W2 proliferation inhibition;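 further: parasites grown with compound for 72 h before lysis and staining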
# [12] = qHTS for differential inhibitors of proliferation of Plasmodium falciparum line HB3 (AID 1886); settings: Potency: Plasmodium falciparum HB3 proliferation inhibition;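 further: parasites grown with compound for 72 h before SYBR Green readout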
# [13] = target: Ferritin light chain (Equus caballus) (UniProt P02791); test: qHTS Validation Assay for Identification of Novel General Anesthetics (AID 2323)
# In short: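 Fluorescence at 535 nm (excitation 380 nm) reported loss of 1-AMA binding to horse-spleen apoferritin (10 uM) in PBS with 50% saturated 1-aminoanthracene, after 10 min room-temperature incubation with compound; values from Hill fits of normalized response.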
# [14] = target: ATP-dependent DNA helicase Q1 (Homo sapiens) (UniProt P46063); test: qHTS Validation Assay for Inhibitors of RecQ-Like Dna Helicase 1 (RECQ1) (AID 2353)
# In short: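 RECQ1T1 50 nM; forked duplex (20 bp + 30-nt ss tails) 200 nM, ATP 2 mM final; pH 8.0, 2 mM MgCl2, 2.5 ug/ml poly(dI-dC); 15 min compound preincubation; discontinuous kinetic read over 2 h at RT.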
# [15] = Quantitative high throughput screen for delayed death inhibitors of the malarial parasite plastid, 96 hour incubation (AID 488745); further: nearly all actives have a fitted effect of over 70% in size
# In short: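 Decreased firefly luciferase luminescence indicates inhibited growth of reporter-integrated P. falciparum after two generations (96 h, 37 C, 5% CO2). Infected erythrocytes at 0.1% parasitemia, 2% hematocrit, in Albumax-supplemented RPMI 1640.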
# [16] = Quantitative high throughput screen for delayed death inhibitors of the malarial parasite plastid, 48 hour incubation (AID 488752); further: nearly all actives have a fitted effect of over 65% in size
# In short: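 One-generation (48 h) growth assay: a decrease in luciferase signal from an integrated reporter in P. falciparum-infected red cells (0.1% parasitemia, 2% hematocrit) after compound exposure at 37 C indicates parasite inhibition.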
# [17] = target: M-phase phosphoprotein 8 (Homo sapiens) (UniProt Q99549); test: qHTS Validation Assay for Inhibitors for MPP8 Chromodomain Interactions with Methylated Histone Tails (AID 488949);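 further: 50 nM MPP8 with 50 nM peptide preformed then compounds added for 30 min; AlphaScreen signal from MPP8 chromodomain bound to biotinylated H3K9me3 peptide; top concentration of the series differs between compounds; nearly all actives have a fitted effect of over 55% in size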
# In short: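 50 nM MPP8 + 50 nM b-H3K9me3 peptide, PBS pH 7.4/0.01% Tween-20, 30 min RT; + cpd 30 min RT; + AlphaScreen donor/Ni-chelate acceptor beads 10 ug/mL final, 30 min dark; luminescence read.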
# [18] = target: Transient receptor potential cation channel subfamily V member 1 (Homo sapiens) (UniProt Q8NER1); test: HTS Assay for Compounds that Act as Enhancers of the Vanilloid Receptor 1 (AID 488979)
# In short: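 TRPV1-expressing cells loaded with Fluo-8 calcium dye; compounds added and calcium influx read kinetically for 3 min (agonist phase), then capsaicin at EC20 added and read 2 min more for enhancement. Fluorescence ex 480/em 520 nm.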
# [19] = target: Thyrotropin receptor (Homo sapiens) (UniProt P16473); test: qHTS Assay for Antagonists of the Thyroid Stimulating Hormone Receptor (AID 488980)
# In short: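 Readout is cAMP by HTRF competition between cellular cAMP and cAMP-d2 for a cryptate-labelled antibody. Antagonism was assessed in TSHR-transfected HEK293 cells stimulated with 4 nM TSH (EC80, final) in the presence of RO 20-1724.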
# [20] = target: Thyrotropin-releasing hormone receptor (Homo sapiens) (UniProt P34981); test: qHTS for Small Molecule Agonists and Allosteric Enhancers of Human TRH Receptor: Validation Screen for Agonists (AID 493127;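 active means calcium activation more than 3 SD above the typical response in the agonist read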;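 further: intracellular calcium rise by fluo-8 fluorescence before TRH EC20 addition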); settings: TRH receptor agonist cell assay; at 2 µM; stronger effect = higher value
# In short: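 Compound-evoked intracellular calcium release in fluo-8-loaded TRHR cells, read kinetically on FDSS (Ex 480/Em 530, 1 s/cycle) after 23 nL pintool transfer. Agonist phase preceded 10 nM TRH EC20 addition.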
# [21] = target: Galactokinase (Homo sapiens) (UniProt P51570); test: qHTS Validation Assay for Inhibitors of Human Galactokinase (GALK) (AID 493189)
# In short: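 5 nM GALK / 100 uM galactose / 35 uM ATP, 20 mM HEPES pH8.0, 5 mM MgCl2, 60 mM NaCl, 1 mM DTT, 0.01% BSA (final). RT 1 h; Kinase-Glo Plus luminescence.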
# [22] = target: Voltage-gated inwardly rectifying potassium channel KCNH2 (Homo sapiens) (UniProt Q12809); test: qHTS Assay for Small Molecule Inhibitors of the Human hERG Channel Activity (AID 588834);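 further: top concentration of the series differs between compounds; lower thallium flux fluorescence means stronger hERG block; nearly all actives have a fitted effect of over 50% in size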
# In short: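 Step 1: BacMam hERG transduction of U2OS, 4 hrs RT. Step 2: overnight 37 °C, plate 2000 cells/well, 4 hr. Step 3: FluxOR load, compound 10 min, stimulate, read fluorescence.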
# Phenylethanolamine N-methyltransferase (Homo sapiens), sequence (P11086 whole entry, looked up): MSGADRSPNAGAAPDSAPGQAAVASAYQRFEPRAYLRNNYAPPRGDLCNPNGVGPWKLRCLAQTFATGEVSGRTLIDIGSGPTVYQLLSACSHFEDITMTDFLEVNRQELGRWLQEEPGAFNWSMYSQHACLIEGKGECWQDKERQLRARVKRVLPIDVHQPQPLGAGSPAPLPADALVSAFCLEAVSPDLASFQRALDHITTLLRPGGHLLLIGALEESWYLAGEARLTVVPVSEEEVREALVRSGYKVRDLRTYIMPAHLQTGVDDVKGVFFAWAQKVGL
# Nicotinamide N-methyltransferase (Homo sapiens), sequence (P40261 whole entry, looked up): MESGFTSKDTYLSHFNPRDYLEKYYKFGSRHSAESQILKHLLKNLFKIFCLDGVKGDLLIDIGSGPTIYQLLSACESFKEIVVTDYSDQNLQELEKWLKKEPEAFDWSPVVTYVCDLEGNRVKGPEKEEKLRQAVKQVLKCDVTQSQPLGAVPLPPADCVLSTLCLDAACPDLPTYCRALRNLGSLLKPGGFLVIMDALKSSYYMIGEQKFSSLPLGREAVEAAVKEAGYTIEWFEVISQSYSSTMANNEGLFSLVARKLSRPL
# Catechol O-methyltransferase (Homo sapiens), sequence (P21964 whole entry, looked up): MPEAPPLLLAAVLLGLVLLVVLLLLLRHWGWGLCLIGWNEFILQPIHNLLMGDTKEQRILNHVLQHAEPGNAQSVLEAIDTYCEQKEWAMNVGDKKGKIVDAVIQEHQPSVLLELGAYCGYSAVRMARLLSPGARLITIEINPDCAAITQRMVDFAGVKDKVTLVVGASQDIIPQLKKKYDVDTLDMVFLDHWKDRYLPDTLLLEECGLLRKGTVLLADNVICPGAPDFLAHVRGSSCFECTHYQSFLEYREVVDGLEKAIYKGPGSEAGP
# Transient receptor potential cation channel subfamily V member 1 (Homo sapiens), sequence (Q8NER1 whole entry, looked up): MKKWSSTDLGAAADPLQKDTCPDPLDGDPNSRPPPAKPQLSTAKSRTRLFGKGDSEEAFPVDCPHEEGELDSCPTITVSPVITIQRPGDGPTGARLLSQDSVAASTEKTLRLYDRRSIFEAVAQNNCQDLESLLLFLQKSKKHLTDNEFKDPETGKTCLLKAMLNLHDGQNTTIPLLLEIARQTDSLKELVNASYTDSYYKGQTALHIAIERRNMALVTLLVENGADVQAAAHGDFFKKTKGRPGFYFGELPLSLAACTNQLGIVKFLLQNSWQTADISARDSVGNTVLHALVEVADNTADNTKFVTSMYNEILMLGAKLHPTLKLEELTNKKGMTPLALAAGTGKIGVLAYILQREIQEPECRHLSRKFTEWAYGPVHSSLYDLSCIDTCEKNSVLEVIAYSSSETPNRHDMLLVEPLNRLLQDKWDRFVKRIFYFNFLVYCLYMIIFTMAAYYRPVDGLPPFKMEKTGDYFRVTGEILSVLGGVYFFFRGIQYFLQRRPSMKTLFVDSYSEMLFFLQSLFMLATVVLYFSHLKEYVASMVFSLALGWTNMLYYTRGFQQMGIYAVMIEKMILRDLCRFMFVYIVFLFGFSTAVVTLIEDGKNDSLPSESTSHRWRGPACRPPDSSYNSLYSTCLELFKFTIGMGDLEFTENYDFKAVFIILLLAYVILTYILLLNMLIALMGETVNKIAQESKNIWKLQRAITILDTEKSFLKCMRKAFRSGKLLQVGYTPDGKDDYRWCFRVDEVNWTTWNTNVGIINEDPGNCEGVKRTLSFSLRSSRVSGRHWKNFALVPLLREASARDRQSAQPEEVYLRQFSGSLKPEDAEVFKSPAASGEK
# Thyrotropin-releasing hormone receptor (Homo sapiens), sequence (P34981 whole entry, looked up): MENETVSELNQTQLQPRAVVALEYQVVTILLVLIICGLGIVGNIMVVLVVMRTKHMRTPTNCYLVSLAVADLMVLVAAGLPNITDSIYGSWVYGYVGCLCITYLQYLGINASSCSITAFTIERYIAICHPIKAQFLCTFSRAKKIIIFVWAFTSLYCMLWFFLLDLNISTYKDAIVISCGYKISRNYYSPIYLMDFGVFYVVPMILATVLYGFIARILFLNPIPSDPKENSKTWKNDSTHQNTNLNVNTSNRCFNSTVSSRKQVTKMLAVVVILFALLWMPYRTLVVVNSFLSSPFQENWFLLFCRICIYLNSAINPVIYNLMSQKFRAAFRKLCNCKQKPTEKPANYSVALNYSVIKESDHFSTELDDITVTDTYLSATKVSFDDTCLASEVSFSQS
# Thyrotropin receptor (Homo sapiens), sequence (P16473 whole entry, looked up): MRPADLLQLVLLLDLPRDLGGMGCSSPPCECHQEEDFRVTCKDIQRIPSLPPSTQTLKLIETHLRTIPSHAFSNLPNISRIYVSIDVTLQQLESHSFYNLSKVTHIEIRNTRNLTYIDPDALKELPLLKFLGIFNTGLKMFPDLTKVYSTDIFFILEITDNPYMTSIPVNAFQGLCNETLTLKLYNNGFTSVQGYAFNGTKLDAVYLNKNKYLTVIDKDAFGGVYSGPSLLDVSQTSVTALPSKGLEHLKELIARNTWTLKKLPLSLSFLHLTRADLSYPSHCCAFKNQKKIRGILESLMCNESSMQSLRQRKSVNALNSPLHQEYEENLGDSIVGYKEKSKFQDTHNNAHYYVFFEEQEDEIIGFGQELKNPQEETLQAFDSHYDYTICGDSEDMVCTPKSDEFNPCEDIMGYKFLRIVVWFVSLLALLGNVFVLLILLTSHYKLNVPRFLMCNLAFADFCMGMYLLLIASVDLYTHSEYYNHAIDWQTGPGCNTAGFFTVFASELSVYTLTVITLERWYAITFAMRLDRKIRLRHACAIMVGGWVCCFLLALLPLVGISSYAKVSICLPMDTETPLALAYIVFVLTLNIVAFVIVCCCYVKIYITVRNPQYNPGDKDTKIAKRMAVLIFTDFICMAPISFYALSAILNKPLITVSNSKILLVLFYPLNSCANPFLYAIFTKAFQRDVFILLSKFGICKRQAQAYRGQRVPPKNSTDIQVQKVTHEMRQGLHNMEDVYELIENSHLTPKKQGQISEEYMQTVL
# Voltage-gated inwardly rectifying potassium channel KCNH2 (Homo sapiens), sequence (Q12809 whole entry, looked up): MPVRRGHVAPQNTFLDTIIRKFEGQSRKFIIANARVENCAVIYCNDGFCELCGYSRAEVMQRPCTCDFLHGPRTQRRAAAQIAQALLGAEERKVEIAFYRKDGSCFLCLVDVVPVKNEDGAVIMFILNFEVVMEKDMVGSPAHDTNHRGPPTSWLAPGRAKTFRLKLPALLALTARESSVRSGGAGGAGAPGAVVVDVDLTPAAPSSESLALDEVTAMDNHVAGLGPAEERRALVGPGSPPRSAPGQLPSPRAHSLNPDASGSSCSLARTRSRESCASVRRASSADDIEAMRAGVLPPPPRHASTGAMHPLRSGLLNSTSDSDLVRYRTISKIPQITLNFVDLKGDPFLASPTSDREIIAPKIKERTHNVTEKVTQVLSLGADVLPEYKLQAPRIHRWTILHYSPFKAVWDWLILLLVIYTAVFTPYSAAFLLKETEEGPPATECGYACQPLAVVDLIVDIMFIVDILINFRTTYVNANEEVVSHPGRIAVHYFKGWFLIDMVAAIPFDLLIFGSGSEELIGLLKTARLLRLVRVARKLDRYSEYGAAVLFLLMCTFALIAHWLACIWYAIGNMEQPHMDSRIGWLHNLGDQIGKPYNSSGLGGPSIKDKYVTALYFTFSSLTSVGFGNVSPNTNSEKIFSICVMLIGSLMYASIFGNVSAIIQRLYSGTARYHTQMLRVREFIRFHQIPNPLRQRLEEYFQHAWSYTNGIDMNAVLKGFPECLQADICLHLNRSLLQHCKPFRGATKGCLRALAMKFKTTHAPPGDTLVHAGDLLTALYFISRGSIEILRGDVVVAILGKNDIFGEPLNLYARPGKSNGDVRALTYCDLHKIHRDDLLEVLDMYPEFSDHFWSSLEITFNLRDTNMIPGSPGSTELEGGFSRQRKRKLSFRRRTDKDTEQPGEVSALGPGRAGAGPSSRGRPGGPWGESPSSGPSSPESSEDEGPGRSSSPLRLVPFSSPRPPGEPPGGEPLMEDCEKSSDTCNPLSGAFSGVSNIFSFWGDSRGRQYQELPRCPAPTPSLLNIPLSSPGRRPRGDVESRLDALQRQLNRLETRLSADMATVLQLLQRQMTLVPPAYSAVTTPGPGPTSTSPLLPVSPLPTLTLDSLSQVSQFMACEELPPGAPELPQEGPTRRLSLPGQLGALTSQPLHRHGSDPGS
# M-phase phosphoprotein 8 (Homo sapiens), sequence (Q99549 whole entry, looked up): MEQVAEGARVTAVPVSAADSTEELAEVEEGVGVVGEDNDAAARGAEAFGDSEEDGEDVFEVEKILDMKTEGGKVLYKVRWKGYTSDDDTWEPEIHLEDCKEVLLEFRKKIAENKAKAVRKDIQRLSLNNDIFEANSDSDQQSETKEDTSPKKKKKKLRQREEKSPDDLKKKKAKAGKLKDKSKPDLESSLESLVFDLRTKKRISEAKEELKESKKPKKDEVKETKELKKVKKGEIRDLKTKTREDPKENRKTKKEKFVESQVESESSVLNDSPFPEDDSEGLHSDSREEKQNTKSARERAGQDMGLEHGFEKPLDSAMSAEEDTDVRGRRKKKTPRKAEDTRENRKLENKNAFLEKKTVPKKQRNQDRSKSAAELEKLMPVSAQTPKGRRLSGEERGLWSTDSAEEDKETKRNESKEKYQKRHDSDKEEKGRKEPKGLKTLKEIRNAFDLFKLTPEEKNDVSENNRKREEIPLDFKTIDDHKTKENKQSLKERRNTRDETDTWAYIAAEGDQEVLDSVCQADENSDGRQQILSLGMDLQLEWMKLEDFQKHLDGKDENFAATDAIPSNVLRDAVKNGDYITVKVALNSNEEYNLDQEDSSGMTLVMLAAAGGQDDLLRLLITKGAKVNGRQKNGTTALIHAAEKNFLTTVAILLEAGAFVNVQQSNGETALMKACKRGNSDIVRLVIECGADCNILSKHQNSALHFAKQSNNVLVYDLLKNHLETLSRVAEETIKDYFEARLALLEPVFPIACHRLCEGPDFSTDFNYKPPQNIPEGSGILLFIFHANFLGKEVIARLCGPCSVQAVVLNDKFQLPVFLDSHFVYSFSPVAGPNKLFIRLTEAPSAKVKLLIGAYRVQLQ
# Ferritin light chain (Equus caballus), sequence (P02791 2-175 limits assumed): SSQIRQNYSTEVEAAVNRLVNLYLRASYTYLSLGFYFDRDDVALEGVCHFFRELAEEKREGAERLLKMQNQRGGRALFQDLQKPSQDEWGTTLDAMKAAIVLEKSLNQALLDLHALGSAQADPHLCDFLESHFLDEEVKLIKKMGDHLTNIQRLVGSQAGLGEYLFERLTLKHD
compound,measurement,setting,value
COc1cccc2c1OCCCN(c1cc(C3CC(O)C3)nc(N)n1)C2 (stereo not given),activity,[1],5.04%
same,"activity change, negative = inhibition",[2],6.51%
same,activity,[3],3.54%
same,activity,[4],4.23%
Nc1nc(Cl)nc2c1ncn2[C@@H]1O[C@H](COP(=O)(O)OP(=O)(O)OP(=O)(O)O)[C@H](O)[C@H]1O,Potency,[5],inactive
same,outcome,[6],inactive
same,Potency,[7],inactive
same,Potency,[8],inactive
same,Potency,[9],inactive
same,Potency,[10],inactive
same,Potency,[11],inactive
same,Potency,[12],inactive
same,outcome,[13],inactive
same,outcome,[14],inactive
same,Potency,[15],inactive
same,Potency,[16],inactive
same,Potency,[17],inactive
same,outcome,[18],inactive
same,outcome,[19],inactive
same,activation,[20],6.94% (inactive)
same,outcome,[21],inactive
same,Potency,[22],inactive
CN1CCN(C)c2cnc(-c3cnn(Cc4ccccc4)c3)cc2C1,activity,[1],6.86%
same,"activity change, negative = inhibition",[2],5.27% [at 85.7 µM]
same,activity,[3],6.62%
same,activity,[4],8.78%
Cc1cnc(C2CC2)n1C1CCCN(Cc2ccccc2)C1 (stereo not given),activity,[1],3.04%
same,"activity change, negative = inhibition",[2],5.24%
same,activity,[3],-1.39%
same,activity,[4],0.832%
